Data published in the supplement of paper PMC6555819.

What was measured:
Assay in all cases: PBM binding z-score (relative to random genomic background probes); higher = stronger binding; sequences stand for … in GC…GCGATTGACAGCGTAGAATGAAGG
[1] = tested on: FXR:RXRa (NR concentration 270 nM, RXRa partner concentration 90 nM)
Method in brief: (§1)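 Random background probes are the reference for binding z-scores. These scores derive from regression-normalized fluorescence on custom Agilent 4×180K protein-binding microarrays incubated 1 h with ligand-free nuclear receptor dimers. Binding was detected with antibodies against each partner (one per run).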

[2] = tested on: LXRa:RXRa (NR concentration 270 nM, RXRa partner concentration 90 nM)
Method in brief: as §1

[3] = tested on: LXRa homodimer (NR concentration 270 nM)
Method in brief: as §1

[4] = tested on: LXRb:RXRa (NR concentration 270 nM, RXRa partner concentration 90 nM)
Method in brief: as §1

[5] = tested on: LXRb homodimer (NR concentration 270 nM)
Method in brief: as §1

[6] = tested on: PPARa:RXRa (NR concentration 270 nM, RXRa partner concentration 90 nM)
Method in brief: as §1

[7] = tested on: PPARg:RXRa (NR concentration 180 nM, RXRa partner concentration 90 nM)
Method in brief: as §1

[8] = tested on: PPARg:RXRa 270nM:90nM, anti-RXR (NR concentration 270 nM, RXRa partner concentration 90 nM)
Method in brief: as §1

[9] = tested on: PPARg:RXRa 30nM:10nM, anti-RXR (NR concentration 30 nM, RXRa partner concentration 10 nM)
Method in brief: as §1

[10] = tested on: PPARg:RXRa 90nM:30nM, anti-RXR (NR concentration 90 nM, RXRa partner concentration 30 nM)
Method in brief: as §1

[11] = tested on: PPARg:RXRa DBDmut IVT, anti-RXR (DBD mutation: RXRa K156A/R161A, NR concentration 270 nM, RXRa partner concentration 90 nM)
Method in brief: as §1

[12] = tested on: PPARg:RXRa IVT, anti-PPARg (NR concentration 270 nM, RXRa partner concentration 90 nM)
Method in brief: as §1

[13] = tested on: PPARg DBDmut:RXRa IVT, anti-PPARg (DBD mutation: PPARg1 K132A/R137A, NR concentration 270 nM, RXRa partner concentration 90 nM)
Method in brief: as §1

[14] = tested on: PPARg DBDmut IVT, anti-PPARg (DBD mutation: PPARg1 K132A/R137A, NR concentration 270 nM)
Method in brief: as §1

[15] = tested on: PPARg homodimer (NR concentration 180 nM)
Method in brief: as §1

[16] = tested on: PXR:RXRa (NR concentration 270 nM, RXRa partner concentration 90 nM)
Method in brief: as §1

[17] = tested on: PXR homodimer (NR concentration 270 nM)
Method in brief: as §1

[18] = tested on: RARa:RXR (NR concentration 270 nM, RXRa partner concentration 90 nM)
Method in brief: as §1

[19] = tested on: RARa homodimer (NR concentration 270 nM)
Method in brief: as §1

[20] = tested on: RARb:RXRa (NR concentration 270 nM, RXRa partner concentration 90 nM)
Method in brief: as §1

Sequence	PBM binding z-score [1]	PBM binding z-score [2]	PBM binding z-score [3]	PBM binding z-score [4]	PBM binding z-score [5]	PBM binding z-score [6]	PBM binding z-score [7]	PBM binding z-score [8]	PBM binding z-score [9]	PBM binding z-score [10]	PBM binding z-score [11]	PBM binding z-score [12]	PBM binding z-score [13]	PBM binding z-score [14]	PBM binding z-score [15]	PBM binding z-score [16]	PBM binding z-score [17]	PBM binding z-score [18]	PBM binding z-score [19]	PBM binding z-score [20]
CTACCAAGGTGAACAAGGTCGTTGATTACTATTC	1.47	1.38	0.19	1.91	-0.383	2.45	1.12	1.4	0.0996	0.622	2.26	2.58	0.576	0.29	0.831	2.96	1.95	2.45	0.346	2.16
CCTACTGGGCCATTCAGCGGTCATTGATCATATG	-0.0404	0.756	3.78	0.208	-0.516	0.727	0.533	0.538	-0.375	0.242	4.3	3.25	0.0512	-0.76	0.303	-0.111	-0.0854	0.0105	0.0285	1.2
AGAACGAGGGCACGTTGAGTTGATAGCAGAGTAG	0.758	0.705	-0.372	0.249	-0.789	2.23	2.19	1.42	0.235	0.958	3.79	3.75	0.741	-0.039	0.701	1.33	0.471	0.629	-0.287	2.42
TTGCCTAGGTCATGGGCCAGTATACCACGCGAAC	4.71	3.43	0.623	2.49	-0.439	4.25	3.7	3.59	0.614	2.48	1.44	3.33	0.457	0.0191	0.932	1.95	-0.21	2.8	-0.254	4.07
AGTATGAGGTTATACGTAGATCAGGGAAGAAAGT	1.82	2.03	0.26	1.56	0.204	2.46	1.32	1.2	0.646	1.07	1.1	0.98	0.752	0.274	0.842	1.25	0.582	1.66	0.209	1.58
ATCTGTAGGTAAAGATAGTTCAGTGAATGCAAAT	0.274	4.33	0.422	0.986	0.477	0.733	0.782	0.571	0.256	0.391	1.63	1.5	0.849	0.832	0.977	1.03	0.786	0.946	0.896	0.675
CGTGCAAGGTCAGCAGGTCAGTGAAAGCGACGTG	6.34	4.37	0.442	3.25	-0.32	5.48	4.89	4.92	1.7	3.51	3.36	3.96	-0.142	0.527	2.62	3.87	0.564	4.71	0.769	5.35
ACTAGCAGGCCAAGGGGCACTCAAGATTAGTCCG	-0.336	-0.192	-0.413	0.0457	-0.63	1.63	4.11	4.46	2.5	4.64	0.959	1.41	0.105	-0.646	-0.02	-0.175	-0.332	-0.0268	-0.844	1.09
ATCGAAAGGTCGAAGGGGAGTATACCCACCCGAA	4.05	3.15	0.303	2.7	0.76	4.19	3.19	2.91	1.16	1.99	-0.023	1.38	1.29	0.309	1.15	2.21	0.32	2.79	0.273	3.73
CCTAGTTGGTCAAGGCCACACACGCTATAGGTAC	0.421	0.312	0.477	0.547	0.294	0.252	0.917	0.608	-0.0145	0.142	1.25	1.16	0.294	0.121	1	0.291	1.6	0.34	0.796	1.76
CCTTACGGTTCACGAGGTTATAGCACGACGAGCG	3.45	3.49	1.87	2.57	0.189	3.75	1.96	2.4	0.593	1.58	0.19	0.535	0.19	0.414	1.45	3.2	1.29	3.8	1.36	1.99
CCAGACAGGTGAAAGGTAACACAGTCTGGTACGC	0.883	0.799	-0.29	0.919	-0.313	3.54	5.85	6.13	4.72	6.42	2.09	3.4	-0.472	-0.499	0.837	1.29	-0.0519	1.69	0.436	1.36
CGTCCAAGGTCAATGCTAGGTGAGTGAAAGCATT	5.97	4.36	0.361	3.28	0.445	4.69	3.49	4	0.812	2.99	3.33	3.79	0.0432	-0.14	1.77	3.31	0.668	3.57	0.59	4.9
AGTCAAAGTTCACTAGGTAACGCAAGATTCAGCT	5.26	4.86	2.69	2.93	0.956	4.83	7.22	6.82	3.62	6.03	3.01	4.84	0.915	1.01	2.5	3.77	2.6	3.32	1.39	4.93
CCAGACAGGTGAGAAGCTAACTCAGCCTCGATTA	-0.201	-0.31	-0.163	-0.228	-0.869	0.155	0.347	0.159	-0.632	-0.0205	1.24	0.141	-0.708	-1.08	0.381	-0.471	-0.163	-0.265	0.766	0.227
